# The supplement of paper PMC9948646
# System: gramicidin D channels in DC22:1PC lipid vesicles (bilayer-modifying potency)
# Assay: initial Tl+ fluorescence quench rate relative to no-drug control (NormRate, gramicidin monomer-dimer shift) (ratio (fold of control)); higher = stronger bilayer-modifying effect (equilibrium shifted toward conducting dimers), active = 1.5 or more
# Conditions: 10 µM; lipid concentration 50 µM; temperature: 25 °C
# Procedure: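 Stopped-flow fluorescence quench assay: ANTS-loaded DC22:1PC large unilamellar vesicles doped with gramicidin D (1:2000), 50 µM lipid, equilibrated 10 min with 10 µM drug (0.1% DMSO), mixed with Tl+ quench buffer at 25°C. Initial quench rate (Tl+ influx) was fitted with a modified stretched exponential and normalised to the no-drug control rate (NormRate); duplicates from two independent LUV preparations (triplicates for 7 drugs).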
row,SMILES,initial Tl+ fluorescence quench rate
1,CC(C)(CN)c1nc(-c2ccc(Cl)c(O)c2)c(-c2ccnc(N)n2)[nH]1,1.15 (inactive)
2,O=C(NC1CC1)c1ccc(CSCc2ccccc2Cl)o1,1.35 (inactive)
3,O=C(c1cc2ccccc2o1)N1CCN(Cc2ccc3c(c2)OCO3)CC1,1.08 (inactive)
4,O=C1N(Cc2cc3ccccc3s2)C[C@H]2CN(Cc3ccccc3)CCN12,2.35 (active)
5,N#CCN(CCCCN1CCN(c2ccc(F)cc2)CC1)C(=O)OCc1ccccc1,1.5 (inactive)
6,O=C(N[C@H]1CCN(c2ccnc3ccccc23)C1)c1cccc(C(F)(F)F)c1,1.27 (inactive)
7,Cc1ccc2c(c1C)NC(=O)[C@@]21NN=C(c2ccccc2)S1,1.38 (inactive)
8,O=C(NC1CC1)c1ccc(N2CCOc3ccc(Cl)cc32)s1,3.52 (active)
9,CCc1nc2ccc(C(=O)NCc3ccc4c(c3)OCO4)cn2c1N(C)Cc1cccs1,2.01 (active)
10,c1coc(CNc2nc(N3CCCCC3)nc3ccccc23)c1,1.02 (inactive)
11,Nc1nc2ccc(-c3cncc(Oc4ccc(F)cc4)c3)cc2[nH]1,1.85 (active)
12,CC(=O)N1CCN(c2ccc(Oc3ccc(Cl)cc3O)cc2)CC1,1.51 (active)
13,CC(C)/N=c1\cc2n(-c3ccc(Cl)cc3)c3ccccc3nc-2cc1Nc1ccc(Cl)cc1,5.63 (active)
14,Nc1ccc(C(=O)Nc2ccc(-c3nc4ccccc4o3)cc2)cc1,1.1 (inactive)
15,Cn1ccnc1CNCCS(=O)(=O)c1cccc(Nc2ccc(-c3cccc(F)c3)cn2)c1,2.38 (active)
16,O=[N+]([O-])c1cn2c(n1)OC[C@@H](OCc1ccc(OC(F)(F)F)cc1)C2,1.38 (inactive)
17,CN1CCN(CCCOc2ncc(Nc3ncc(-c4ccc(C(F)(F)F)c(F)c4)nc3C(N)=O)cn2)CC1,3.11 (active)
18,C[C@H]1CCCCN1C(=O)NCCc1coc(-c2ccc(F)cc2)n1,1.06 (inactive)
19,Nc1ncc(-c2ccc(C(F)(F)F)nc2)cc1-c1ccc(C(F)(F)F)nc1,1.08 (inactive)
20,CC(C)(C)OC(=O)N1CCN(c2nccc(-c3ccc(-c4ccc(Cl)cc4)s3)n2)CC1,1.28 (inactive)

row,SMILES,initial Tl+ fluorescence quench rate
1,COc1ccc(-c2cnc3cnc(-c4cccc(OC(C)C)c4)cn23)cc1,2.01 (active)
2,CCS(=O)(=O)N(Cc1ccco1)Cc1cc2ccc(C)cc2nc1O,1.26 (inactive)
3,Cn1ncc2c(N3CCOCC3)nc(NCCc3c[nH]c4ccccc34)nc21,3.03 (active)
4,Cc1nn(C(=O)Nc2cccc(C(F)(F)F)c2)c(C)c1Sc1ncccn1,2 (active)
5,Cc1cccc(Cn2ccc(NC(=O)c3ccc4c(c3)OCO4)n2)c1,1.35 (inactive)
6,CC(=O)NC[C@H]1CN(c2ccc(-c3ccc(CO)cc3)c(F)c2)C(=O)O1,1.22 (inactive)
7,O=C(NC1CC1)c1ccc(N2CCC(Cc3ccccc3)CC2)nc1,1.43 (inactive)
8,O=C(C1CCCCC1)N1CC(=O)N2CCc3ccccc3[C@@H]2C1,1.04 (inactive)
9,CC(C)(C)c1cc(C(=O)N2CCN(c3nccnc3C#N)CC2)n(Cc2ccccc2)n1,1.21 (inactive)
10,COC(=O)C1=C(C)NC(C)=C(C(=O)OC(C)C)[C@@H]1c1cccc2nonc12,1.33 (inactive)
11,C[C@H]1CCCN(C(=O)[C@H](C)Nc2cc(Cl)ccc2N2CCOCC2)C1,1.23 (inactive)
12,O=C(NCCc1c[nH]c2ccccc12)c1cc2ccccc2oc1=O,1.95 (active)
13,Cc1nn2c(O)c3c(nc2c1-c1ccc(F)cc1)CCCC3,1.07 (inactive)
14,C[C@H](C(=O)Nc1ccc2oc(-c3ccncc3)nc2c1)c1ccccc1,1.09 (inactive)
15,COc1ccc2nc(C)cc(OCC(=O)NCc3ccccc3)c2c1,1.06 (inactive)
16,C[C@H](C(N)=O)N1CCCC[C@@H]1c1ccc(OCc2cccc(F)c2)cc1,2.68 (active)
17,O=C(Nc1ccc2c(c1)B(O)OC2)c1ccccc1C(F)(F)F,1.06 (inactive)
18,COc1cc(C2=NCCN2)ccc1-n1cc(-c2cccc(C3=NCCN3)c2)nn1,1.15 (inactive)
19,Cc1nc2ccccn2c1C(=O)NCc1ccc(Cl)cc1,1.17 (inactive)
20,[H]/N=C(/N)Nc1ccc(-c2ccc(-c3ccc(N/C(N)=N/[H])cc3Cl)o2)c(Cl)c1,1.53 (active)
